Screening results (PubChem BioAssay)
AHR act = activators of human aryl hydrocarbon receptor. AID 2796. P35869. activation, % at 5 µM. 320,000 tested, 2.5% active. AHR-responsive luciferase reporter cells, luminescence; in the data active = activation above about 47%;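 also: 0% = vehicle wells and 100% = reference agonist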
Target sequence (P35869 whole entry, looked up): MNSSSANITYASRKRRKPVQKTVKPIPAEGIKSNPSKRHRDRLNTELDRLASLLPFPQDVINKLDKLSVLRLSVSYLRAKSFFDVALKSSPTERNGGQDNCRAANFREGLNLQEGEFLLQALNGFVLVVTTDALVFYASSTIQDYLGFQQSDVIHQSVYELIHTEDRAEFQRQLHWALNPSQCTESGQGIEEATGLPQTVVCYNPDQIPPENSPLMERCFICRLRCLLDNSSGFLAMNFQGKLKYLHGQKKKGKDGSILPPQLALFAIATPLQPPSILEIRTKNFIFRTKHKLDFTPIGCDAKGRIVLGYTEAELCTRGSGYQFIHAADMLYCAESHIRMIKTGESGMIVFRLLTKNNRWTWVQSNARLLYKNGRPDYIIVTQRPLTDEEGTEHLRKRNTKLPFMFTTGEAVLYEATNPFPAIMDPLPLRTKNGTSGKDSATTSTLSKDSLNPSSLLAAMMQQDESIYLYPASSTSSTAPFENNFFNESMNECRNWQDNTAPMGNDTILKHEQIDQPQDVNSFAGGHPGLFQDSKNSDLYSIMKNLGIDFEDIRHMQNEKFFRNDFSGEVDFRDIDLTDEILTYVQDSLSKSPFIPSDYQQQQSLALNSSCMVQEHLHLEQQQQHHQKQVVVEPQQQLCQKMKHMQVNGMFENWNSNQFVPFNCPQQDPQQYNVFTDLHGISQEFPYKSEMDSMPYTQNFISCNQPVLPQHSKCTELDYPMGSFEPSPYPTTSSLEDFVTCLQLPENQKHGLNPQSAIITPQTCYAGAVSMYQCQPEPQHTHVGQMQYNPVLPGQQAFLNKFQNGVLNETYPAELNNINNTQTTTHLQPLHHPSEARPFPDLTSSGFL
HSF1 activator = increases HSF-1 driven luciferase reporter signal. NIH3T3-HGL HSF-1 luciferase reporter, MG132, 8 h; 100% = twice DMSO control signal. activation, % at 9 µM. 300,000 tested, 1.7% active;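 active = mean replicate activation of at least 50% with a set share of replicates each reaching 50%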;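 also: 0% = median of the neutral control wells and 100% = twice that signal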
FXN GAA850 act = activators of GAA850 frataxin (FXN) promoter; activation, % at 6 µM; 360,000 tested, 0.56% active; HEK293 lucGAA850 FXN promoter luciferase reporter, 24 h; percent of 10 µM SAHA response;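 active = activation above the average of all compounds screened plus 3 SD, cutoff fixed separately per campaign, cut at about 7.5% in these data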;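 also: 0% = DMSO wells and 100% = 10 µM SAHA wells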
HSF1 inhib = HSF1 inhibition. NIH3T3-HGL HSE-luciferase, MG132-induced, luminescence 8 h; hits give low values. activity change, negative = inhibition, % at 7.5 µM (by protocol). 300,000 tested, 0.77% active;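 active = more than half of replicate wells show activity change below -50%, luminescence cut by over half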;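 also: luciferase reports HSF-1 transcriptional activity via heat shock element; 0% = median of DMSO wells and -100% = zero luminescence signal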
The depositor's hits bear a star. The list is not random: actives were taken first. Their share in the collection is about 4.6%.

For C/C(N)=C(/C#N)C(=O)CSc1nnc(SCc2ccc(Cl)cc2)s1 the results were AHR act -1, HSF1 activator 24, FXN GAA850 act 0 and HSF1 inhib 9.
For COc1ccccc1N1CCN(C(=O)COc2ccc(Cl)cc2)CC1 the results were AHR act -1, HSF1 activator 29, FXN GAA850 act 1 and HSF1 inhib 2.
CCNc1ncnc2c1cnn2C1CCCCO1 (configuration not stated) was read as FXN GAA850 act 2.
`Cn1nnnc1SCCNC/C=C/c1ccccc1` gave AHR act -1, HSF1 activator 77*, FXN GAA850 act -1 and HSF1 inhib 18.
`CCOC(=O)C1=C(CN2CCN(C(=O)c3ccco3)CC2)NC(=O)NC1c1ccc(C)cc1` (configuration not stated) gave AHR act 2, HSF1 activator 13, FXN GAA850 act 0 and HSF1 inhib 2.
Screening Cc1cccc(OCc2nnc(SCC(=O)Nc3cc(C)on3)n2C)c1 returned AHR act 0, HSF1 activator 41, FXN GAA850 act -3 and HSF1 inhib 7.
`CC(C)(C)CN1CCN(CC#Cc2ccccc2)CC1CCO` (configuration not stated) gave AHR act 59*, HSF1 activator 26, FXN GAA850 act 1 and HSF1 inhib -2.
`O=C(Nc1ccc(S(=O)(=O)NCC2CCCO2)cc1)c1ccccc1` (configuration not stated) gave AHR act 2, HSF1 activator -72, FXN GAA850 act -2 and HSF1 inhib -65*.
`COc1cccc(N=Cc2c(O)c3ccccc3oc2=O)c1` gave AHR act 29, HSF1 activator 3, FXN GAA850 act 1 and HSF1 inhib -6.
Screening CCOC(=O)c1cnc(-c2ccccc2)nc1N1CCOCC1 returned AHR act 48*, HSF1 activator -22, FXN GAA850 act 2 and HSF1 inhib -9.
For CC1CN(c2oc(-c3cccs3)nc2C#N)CC(C)O1 (configuration not stated) the results were AHR act 67*, HSF1 activator 10, FXN GAA850 act -1 and HSF1 inhib 11.
`COC(=O)c1cc(NC(=O)c2ccoc2C)cc(C(=O)OC)c1` gave AHR act 5, HSF1 activator 13, FXN GAA850 act -2 and HSF1 inhib 4.
For Cc1cc(N/C=C/C(=O)c2ccc(Br)cc2)no1 the results were AHR act -4, HSF1 activator 55*, FXN GAA850 act 3 and HSF1 inhib 32.
Screening CC(=O)c1ccc(OCc2ccccc2)c(C)c1O returned AHR act 0, HSF1 activator 13, FXN GAA850 act 4 and HSF1 inhib 13.
CCC(c1nnnn1Cc1ccc(F)cc1)N(CCCO)Cc1cc2cc3c(cc2[nH]c1=O)OCO3 (configuration not stated) was read as AHR act 73*, HSF1 activator -50, FXN GAA850 act -2 and HSF1 inhib -39.
COc1ccc(C(=O)OC(COc2ccccc2)Cn2ccnc2)cc1 (configuration not stated) was read as AHR act 11, HSF1 activator 14, FXN GAA850 act -2 and HSF1 inhib 10.
CCn1c(O)c(N=NC(=O)CNC(=O)c2ccco2)c2ccccc21 was read as AHR act 12 and FXN GAA850 act 1.
`O=C1c2ccccc2NC2CCCCC12` (configuration not stated) gave AHR act 0, HSF1 activator 16, FXN GAA850 act 3 and HSF1 inhib -6.
Screening CCOC(=O)C(CC)/C(C)=N\NC(=O)c1ccccc1O (configuration not stated) returned AHR act 56*, HSF1 activator -1, FXN GAA850 act 3 and HSF1 inhib -8.
COc1ccc(CCNC(=O)c2ccc(CNS(=O)(=O)c3cccc(Cl)c3)cc2)cc1OC was read as AHR act 3, HSF1 activator 60*, FXN GAA850 act -1 and HSF1 inhib 20.
`O=C(CCCCCN1C(=O)c2ccccc2C1=O)Nc1ccc(C(=O)O)cc1` gave AHR act 0, HSF1 activator 63*, FXN GAA850 act 0 and HSF1 inhib 28.
`CC(/C=N/NC(=O)Cc1cccs1)=C\c1ccccc1` gave AHR act 7, HSF1 activator 122*, FXN GAA850 act 6 and HSF1 inhib 60.
Screening NS(=O)(=O)c1ccc(CCNc2nc(CN3CCCCC3)nc3sc4c(c23)CCC4)cc1 returned AHR act 2, HSF1 activator -2, FXN GAA850 act 3 and HSF1 inhib -4.
Screening O=C(CCC1CCCN(C(=O)c2ccc3c(c2)OCO3)C1)NCc1ccc(F)c(F)c1 (configuration not stated) returned AHR act 5, HSF1 activator 32, FXN GAA850 act 1 and HSF1 inhib 18.
Cc1ccc(NC(=O)c2cc(C(=O)Nc3ccc(C)cc3)n(C)n2)cc1 was read as AHR act 62*, HSF1 activator 3, FXN GAA850 act -1 and HSF1 inhib -7.
NC(=O)c1cc([N+](=O)[O-])c(Cl)cc1NCc1cccnc1 was read as AHR act 58* and FXN GAA850 act 5.
`Cc1cc(/C=C(/C#N)c2nc3ccccc3[nH]2)c(C)n1-c1cc(C(=O)O)cc(C(=O)O)c1` gave HSF1 activator 16, FXN GAA850 act 0 and HSF1 inhib 5.
`CC(=NCCc1ccccc1)C1=C(O)CSC1=O` gave AHR act 49*, HSF1 activator -83, FXN GAA850 act 2 and HSF1 inhib -79*.
Screening CCCCN1C(=O)c2ccccc2C1C(=O)NC1CCCC1 (configuration not stated) returned AHR act 4, HSF1 activator 2, FXN GAA850 act 3 and HSF1 inhib -4.
Screening S=C(NCCc1ccc(Cl)cc1)NC1CCCC1 returned AHR act 3, HSF1 activator 27, FXN GAA850 act 6 and HSF1 inhib 14.
Screening COc1cc2c(cc1OC)-c1cc(N3CCc4ccccc43)nc(=O)n1CC2 returned AHR act 5, HSF1 activator -8, FXN GAA850 act 2 and HSF1 inhib -1.
For c1cncc(Nc2nc(-c3cccs3)cs2)c1 the results were AHR act 58*, HSF1 activator -1, FXN GAA850 act 3 and HSF1 inhib -4.
CCCCNC(=O)c1c(CSc2ccccc2)noc1C(=O)NCc1ccccc1 was read as AHR act 7, HSF1 activator -24, FXN GAA850 act 1 and HSF1 inhib -8.
Cc1nc(SCC(=O)Nn2c(-c3ccccc3)nc3ccccc3c2=O)n[nH]1 was read as AHR act 74*, HSF1 activator -7, FXN GAA850 act -1 and HSF1 inhib 0.
Screening Nc1ccccc1-c1nc2ccccc2[nH]1 returned AHR act 55*, HSF1 activator 17, FXN GAA850 act 1 and HSF1 inhib 21.
Screening Brc1ccc(OCc2ccccc2)c(CNCc2ccncc2)c1 returned AHR act 14, HSF1 activator 6, FXN GAA850 act -2 and HSF1 inhib 0.
Screening CC(=O)c1ccc(OCCOc2ccc([N+](=O)[O-])cc2)cc1 returned AHR act 1, HSF1 activator -2, FXN GAA850 act 2 and HSF1 inhib -2.
N#CC1=C(N)NC(SCC(=O)Nc2ccccc2)=C(C#N)C12CCCC2 was read as AHR act 71*, HSF1 activator 40, FXN GAA850 act 1 and HSF1 inhib 21.
